For 38 compounds, outcome and AC50 results are on record in PubChem BioAssay (EPA / NIEHS).

The structures appear in SMILES notation. Several values for one entry are separate records, joined by “and”; a condition that tells them apart may be missing. Equal values may be shown once. More than one record can exist for a structure, and the calls need not agree. Activity calls are given as the source filed them. How the source made its calls: active means hit-call score of the fitted dose curve at least 0.9, where 1 is the maximum; inactive means score below 0.9.

Read-out in the test: Urokinase-type plasminogen activator receptor (uPAR), PLAUR (gene 5329)
Nature of the test: BSK_4H_uPAR: BioMAP Diversity Plus: 4H Assay for Urokinase-type plasminogen activator receptor (uPAR) Biomarker Activity (AID 2283030). The settings on record: primary human endothelial cells (HUVEC); actives raise or lower the signal. As to the method: BSK_4H is a cell-based, multiplexed-readout assay that uses umbilical vein endothelium, a human vascular primary cell, with measurements taken at 24 hours after chemical dosing in a 96-well plate.BSK_4HAR is an assay component measured in the BSK_4H assay. It measures uPAR antibody related to regulation of gene expression using ELISA technology.Data from the assay component BSK_4HAR was analyzed into 1 assay endpoint. This assay endpoint, BSK_4HAR, was analyzed with bidirectional fitting relative to DMSO as the negative control and baseline of activity. Using a type of binding reporter, gain or loss-of-signal activity can be used to understand changes in the signaling as they relate to the gene PLAUR. Furthermore, this assay endpoint can be referred to as a primary readout, because this assay has produced multiple assay endpoints where this one serves a signaling function. To generalize the intended target to other relatable targets, this assay endpoint is annotated to the cytokine intended target family, where the subfamily is plasmogen activator.
The levels of cell surface (or secreted, indicated by the prefix "s") biomarker endpoints were measured by ELISA. Overt cytotoxicity to cells in confluent adherent cultures (all systems other than the BT system) was assessed by measuring total protein levels using sulforhodamine B (SRB) staining in parallel cultures at the time of biomarker measurements, indicated as SRB endpoints. For proliferation assays for adherent cell types, individual cell types are cultured at sub-confluence and relative cell numbers quantified by SRB staining at time points optimized for each system (48 h: 3C and CASM3C systems; 72 h: BT and HDF3CGF systems; 96 h: SAg system). SRB was performed by staining cells with 0.1% SRB after fixation with 10% TCA and reading wells at 560 nm.Viability and proliferation of PBMC (T cells) was quantified by Alamar Blue reduction for the SAg and BT systems. For PBMC viability (referred to as PBMC Cytotoxicity within the assay endpoint names), cells were plated (75,000/well in a 96-well plate) and then chemical samples added for 1 h before addition of activators, SEB and TSST-1 (20 ng/mL final concentration each). Cells were incubated for 90 h. Then, Alamar Blue (20 uL/well) (Invitrogen, Cat DAL1100) was added for 6 h, and the plates were read with a fluorescence microplate reader at 546/580 nm (excitation/emission). For PBMC proliferation, cells were plated and activated as above but incubated for only 16 h prior to addition of Alamar Blue. Plates were read after 6 h.
As for `Nc1ccc(-c2ccc(N)c(N)c2)cc1N`, the outcome was inactive.
`Cc1ccc(OP(=O)(Oc2ccc(C)cc2)Oc2ccc(C)cc2)cc1` (tested in a mixture with another compound): the result was inactive.
Regarding `O=[N+]([O-])O`, the outcome was inactive.
The same measure, in the same setting: the same measure for `CC(C)COP(=O)(OCC(C)C)OCC(C)C`: “inactive”.
In the case of `O=C(CCl)c1ccccc1`, the AC50 is 9.98 µM (active).
With `O=[N+]([O-])C=Cc1ccccc1`, the AC50 was 5.14 µM (active).
On to `c1ccc(Nc2ccc3ccccc3c2)cc1`, for which the AC50 is 31.3 µM (active).
Take `COCC(=O)N(c1c(C)cccc1C)N1CCOC1=O`: the outcome was inactive.
On to `CCC(C)c1cc([N+](=O)[O-])cc([N+](=O)[O-])c1OC(=O)C=C(C)C` (stereo not given), for which the AC50 is 5.79 µM (active).
Turning to `CC(C)CCCCCCCOC(=O)c1ccccc1C(=O)OCCCCCCCC(C)C`, the outcome was inactive.
Consider `CCc1cc(C)cc(CC)c1-c1c(OC(=O)C(C)(C)C)n2n(c1=O)CCOCC2`, for which the outcome was inactive.
As for `CC1(C)[C@H](C(=O)O[C@H](C#N)c2cccc(Oc3ccccc3)c2)[C@@H]1C=C(Br)Br`, the AC50 is 5.23 µM (active) and the outcome was inactive.
Take `Clc1ccc(-c2ccccc2)cc1`: the result was inactive.
Still for that read-out and setting: the same measure for `O=P1(NCCCl)OCCCN1CCCl` (stereo not given): “inactive”; for `CCCC[N+](CCCC)(CCCC)CCCC`: “inactive”.
On the same count and under the same terms, with `CC(=O)/C=C/c1ccccc1` the entry was “inactive”.
In the case of `CCCCCCCCCCCC#N`, the half-maximal activity concentration (AC50) was 20.6 µM (active).
With `O=c1[nH]c(Cl)c(Cl)cc1Cl`, the outcome was inactive.
Regarding `N#CCCCCC#N`, the outcome was inactive.
`O=C1C=CC(=O)C=C1`: the result was inactive.
`CC(C)(C)C(=O)CCl`: the outcome was inactive.
For the compound `CC(C)(C)C(O)C(Oc1ccc(-c2ccccc2)cc1)n1cncn1` (stereo not given), the AC50 is 31.8 µM (active).
For the compound `O=C(O)CCCc1ccc(N(CCCl)CCCl)cc1`, the AC50 is 0.687 µM (active) and the result was inactive.
Take `C=CCN(CC=C)C(=O)C(Cl)Cl`: the result was inactive.
Turning to `CC(C)CCCCCCCOP(=O)(Oc1ccccc1)Oc1ccccc1`, the AC50 was 29.1 µM (active).
As for `Oc1ccc(C2(c3ccc(O)cc3)c3ccccc3-c3ccccc32)cc1`, the concentration at half-maximal activity (AC50) is 16.5 µM (active) and 14.4 µM (active).
On the same count and under the same terms, the same measure for `CC(C)(c1cc(Cl)c(O)c(Cl)c1)c1cc(Cl)c(O)c(Cl)c1`: 30.2 µM (active).
`O=c1c2ccccc2c(=O)c2c1cc(Cl)c1[nH]c3c([nH]c12)c(Cl)cc1c(=O)c2ccccc2c(=O)c13`: the result was inactive.
In the case of `[Cd+2].[Cl-].[Cl-]`, the result was inactive.
On to `O=C1C(Cl)=C(Cl)C(=O)C(Cl)=C1Cl`, for which the AC50 is 31.9 µM (active).
As for `CNC(=O)Oc1cc(C)c(SC)c(C)c1`, the outcome was inactive.
In the case of `O=S(=O)(c1ccccc1)c1ccccc1`, the result was inactive.
With `Oc1cc(Cl)ccc1Cl`, the outcome was inactive.
In the case of `COc1ccc(CO)cc1`, the outcome was inactive.
For the compound `O=[N+]([O-])c1ccc(Cl)cc1`, the result was inactive.
Regarding `CCCOC(=O)c1ccccc1C(=O)OCCC`, the result was inactive.
In the case of `C=CC(=O)OCC(CC)CCCC` (stereo not given), the outcome was inactive.
For the compound `COC(C)(C)CCC[C@H](C)C/C=C/C(C)=C/C(=O)OC(C)C`, the concentration at half-maximal activity (AC50) was 32.6 µM (active).
